SUMO Mot1 rescue: SUMOylation pathway inhibition by Mot1-301 growth rescue; 1% of 320,000 active; S. cerevisiae Mot1-301 growth rescue, ATP luminescence, 38.5C; percent above DMSO median, 100 means doubled; growth rescue, % at 18.8 µM;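 active = every valid replicate shows activation above 250% relative to neutral control wells; inactive = the rest, any valid replicate at or below 250%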;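 note: OY570 slx delta 5 strain wells were the positive control but not used for scaling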
NTR1 agonist: activates human neurotensin receptor 1; activation, % at 20 µM; P30989; NTR1-U2OS beta-arrestin-GFP spot imaging, agonist mode; 0.17% of 330,000 active;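 active = activation at or above 40% of the spot to cytoplasm intensity ratio, with at least 20 cells analyzed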;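 note: 0% = DMSO without peptide and 100% = 100 nM NTR1 peptide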
Target sequence (P30989 whole entry, looked up): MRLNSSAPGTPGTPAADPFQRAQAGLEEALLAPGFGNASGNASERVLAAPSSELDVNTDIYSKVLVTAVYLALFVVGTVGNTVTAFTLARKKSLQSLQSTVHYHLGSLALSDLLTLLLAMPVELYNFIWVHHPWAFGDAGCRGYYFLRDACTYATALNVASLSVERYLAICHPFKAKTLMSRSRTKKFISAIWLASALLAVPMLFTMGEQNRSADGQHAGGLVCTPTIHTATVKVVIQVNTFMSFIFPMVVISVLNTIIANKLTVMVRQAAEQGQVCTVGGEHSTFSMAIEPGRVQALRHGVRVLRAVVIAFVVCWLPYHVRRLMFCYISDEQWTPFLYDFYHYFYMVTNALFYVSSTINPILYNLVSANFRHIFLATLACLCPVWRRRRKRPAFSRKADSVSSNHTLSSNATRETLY
H9c2 protect: myocardial damage modulation in H9c2 cells; H9c2 cardiomyocytes, H2O2 injury protection, ATPLite, 2 h; protection from H2O2 cell death, % at 20 µM; 0.63% of 360,000 active; AID 588492;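 active = compounds giving at least 50% protection of heart cells from peroxide-induced death in the single-dose screen, raw or plate-pattern-corrected value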;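 note: 0% = DMSO wells with peroxide and 100% = DMSO wells without peroxide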
AHR act: human AHR activation; AHR-responsive luciferase reporter cells, luminescence; P35869; activation, % at 5 µM; 2.5% of 320,000 active; in the data active = activation above about 47%;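 note: 0% = vehicle wells and 100% = reference agonist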
GRIN3A LBD mod: NR3A (human) ligand-binding domain modulation. 2.5% of 340,000 active. Tm shift relative to glycine control, % at 25 µM. NR3A LBD differential scanning fluorimetry, Tm shift; 0% = protein alone, 100% = glycine-bound protein;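 active = melting temperature shift of at least 10% of the positive control shift, at one fixed dose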
AI-2 QS mod: Vibrio harveyi AI-2 quorum sensing modulation; Vibrio harveyi JMH597 AI-2 luminescence/OD600 ratio, 9 h; stronger effect = lower value; strain lacks LuxN and CqsS sensors; 0 = neutral-control median; activity change, % at 7.5 µM; 0.4% of 300,000 active; AID 2094; in the data active = activity change below about -75%, passing the limit was not always enough;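 note: luminescence divided by OD600 gain over 9 h not by final OD600 alone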
Starred values were filed as active, the others as inactive; / = no result given. Shown are actives, neighbours in structure and some others; about 6.2% of the full set was active somewhere.

SMILES	SUMO Mot1 rescue	NTR1 agonist	H9c2 protect	AHR act	GRIN3A LBD mod	AI-2 QS mod
O=C(Nc1ccccn1)c1ccc(-c2ccccc2)cc1	20	4	-23	-3	36*	7
CC1(Cc2ccc(F)c(Cl)c2)C(=O)Nc2c(Cl)cccc21 (stereo not drawn)	/	/	-11	/	/	/
CN(c1ccc(Br)cc1)S(=O)(=O)c1ccc2[nH]cc(C(=O)NCCN3CCOCC3)c(=O)c2c1	222	0	2	10	-6	3
O=C(Nc1cccc(F)c1)N1CCc2nc(NCc3cccc(Oc4ccccc4)c3)ncc2C1	/	/	-8	/	/	/
COc1ccccc1N=NNc1ccc(S(=O)(=O)NC(C)=O)cc1	/	/	5	/	/	/
Cc1nc2ccc(S(=O)(=O)NCC(=O)NCCc3ccc(Cl)cc3)cc2s1	-8	0	-4	2	0	5
CC1CCC(NC(=O)CCN2C(=O)C3C4C=CC(C4)C3C2=O)CC1 (stereo not drawn)	-3	1	-4	-1	-3	12
Cc1[nH]c2ccccc2c1/C=N/NC(=O)c1cc(-c2cccs2)[nH]n1	5	3	51*	46	21*	7
CC1=NN(c2ccc(C)cc2)C(=O)/C1=C/c1ccc(-c2cc([N+](=O)[O-])ccc2O)o1	/	8	-14	/	0	20
Cc1cc(Nc2ncc(Cl)cc2Cl)n[nH]1	-18	0	-5	54*	0	12
CC(=O)c1cccc(Nc2nc3ccccc3n3cnnc23)c1	5	5	67*	2	-4	6
CC1(C)CC(=O)c2c(O)c(-c3ccccc3)c(=O)n(-c3ccccc3)c2C1	-19	2	1	-1	12*	17
COc1ccc(/C=N/c2oc(-c3ccccc3)cc2C#N)cc1OC	8	2	3	3	37*	26
O=C(CN1CCN(S(=O)(=O)c2ccc(Cl)cc2)CC1)Nc1ccc(N2CCOCC2)cc1	11	2	-1	8	10*	23
CCOC(=O)c1c(NC(=O)C(C)NCc2ccco2)sc2c1CCC(C)C2 (stereo not drawn)	4	11	-13	51*	5	-9
COc1ccc(-c2[nH]c(-c3ccc(Cl)cc3)nc2SCC(=O)Nc2nccs2)cc1	-3	22	11	62*	11*	23
Cc1cc(C(=O)N/N=C/c2c(C)[nH]c3ccccc23)n[nH]1	5	0	16	17	-12	29
COc1ccc(NS(=O)(=O)c2ccc3oc(SC4CCOC4=O)nc3c2)cc1 (stereo not drawn)	73	68*	-35	5	-3	4
O=C(Nc1ccc(Cl)cc1)C1=Cc2cc(Cl)ccc2OC1	-9	11	-34	45	26*	2
FC(F)(F)c1nnc2ccc(N3CCCCCC3)nn12	2	0	0	-10	1	/
CC(C)(C)C(=O)Nc1cccc(-c2nc3ccccc3[nH]2)c1	-11	1	19	61*	1	17
COc1cccc(-c2nn(C)c3sc(C(=O)N4CCN(c5ccccn5)CC4)cc23)c1	5	10	-33	58*	-3	36
COc1ccc(/C(N)=N/OC(=O)Cc2cccs2)cc1OC	-13	-2	8	14	-3	26
COc1ccccc1NC(=O)c1ccccc1NC(=O)c1ccccn1	/	0	-5	/	0	/
CSc1nc2ccc(S(=O)(=O)Nc3c(C)n(C)n(-c4ccccc4)c3=O)cc2s1	-10	0	106*	9	-1	3
SMILES	SUMO Mot1 rescue	NTR1 agonist	H9c2 protect	AHR act	GRIN3A LBD mod	AI-2 QS mod
Cc1cccc(S(=O)(=O)N(C)C[C@@H]2OCc3cn(nn3)CCCC(=O)N([C@H](C)CO)C[C@H]2C)c1	/	/	-2	/	/	/
COc1ccc(C(=O)CCC(=O)N2CCN(c3ccc(C)cc3)C(C)C2)cc1 (stereo not drawn)	-8	-1	-7	2	-4	32
Cc1ccc(C(=O)Oc2ccc([N+](=O)[O-])cc2)cc1S(=O)(=O)N1CCCCCC1	278	10	-8	0	13*	30
CCOc1ccc(OCCCC(=O)NCCc2ccc(OC)cc2)cc1	5	0	-1	2	34*	14
CC1(C(=O)Nc2ccccc2F)CCN1C(=O)Cc1ccc(-c2ccccc2)cc1 (stereo not drawn)	/	/	-19	/	/	/
CCCNC(=O)C1(C)CCCN(Cc2ccc(-c3ccccc3)o2)C1 (stereo not drawn)	/	/	-7	/	/	/
